In PubChem BioAssay (NCATS):
Records with an inconclusive call do not appear. A call without a number means that no potency is given here. Active and inactive are the calls of the source. The call rests on the fitted dose curve; in most records, active means well fitted curve in the direction sought with a large enough effect; inconclusive means small, poorly fitted or top-dose-only effect, or another doubt; inactive means no such curve, though single readings can be large; an effect the other way counts as inactive or inconclusive.

What was measured:
[1] = target: Aldehyde dehydrogenase, mitochondrial (Homo sapiens) (UniProt P05091); experiment: qHTS for Inhibitors of the Aldehyde Dehydrogenase Family (ALDH2) Primary screen (AID 2061308); further: nearly all actives have a fitted effect of over 55% in size
[2] = target: Retinaldehyde dehydrogenase 3 (Homo sapiens) (UniProt P47895); experiment: qHTS for Inhibitors of the Aldehyde Dehydrogenase Family (ALDH1A3) Primary screen (AID 2061315)

| SMILES | Potency [1] | Potency [2] |
| --- | --- | --- |
| CC(C)(C)c1cccc(NC(=O)Nc2nnc(-c3ccncc3)s2)c1 | inactive | inactive |
| Cc1ccccc1-c1nc(NCc2ccc(-c3cccnc3)cc2)c2ccccc2n1 | inactive | inactive |
| Cc1cc(C)nc(NC(=S)N2CCN(c3nc4ccccc4s3)CC2)c1 | inactive | inactive |
| Cc1cc(C)nc(NC(=S)N2CCN(C3=Nc4ccccc4Oc4ccccc43)CC2)c1 | inactive | inactive |
| O=C(O)c1ccc(-c2ccc3ncnc(NCCc4cnc[nH]4)c3c2)o1 | inactive | inactive |
| COc1ccc(C(=O)Nc2ccc(-c3nc4ccccc4[nH]3)cc2)cc1F | inactive | inactive |
| Cn1c2cc(Br)sc2c2cnn(Cc3ccc(F)cc3F)c(=O)c21 | inactive | inactive |
| Cc1ccccc1C(=O)NCC(=O)OC(C(=O)Nc1cc(C(F)(F)F)ccc1Cl)c1ccccc1 (stereo unspecified) | inactive | inactive |
| CC(C)(C)N[S+](=O)([O-])c1cccc(-c2nnc(SCC(=O)Nc3ccc(C(=O)O)cc3)n2-c2ccccc2)c1 | inactive | inactive |
| COc1cccc(CNc2ccc(S(=O)(=O)Nc3ncc(C)s3)cc2)c1O | inactive | inactive |
| O=S(=O)(Nc1cccc2ccccc12)c1ccc(NCc2ccc(Br)cc2O)cc1 | inactive | inactive |
| N#Cc1no[n+]([O-])c1-c1ccccc1 | inactive | inactive |
| Cc1cc(C)nc(NC(=S)N2CCN(c3ccccc3C#N)CC2)c1 | inactive | inactive |
| CCOC(=O)C1CCN(C(=O)C(C)(C)NC(=O)Nc2ccc([N+](=O)[O-])cc2)CC1 | inactive | inactive |
| CC(=O)NS(=O)(=O)c1ccc(NC(=O)c2cc(-c3ccc(C)c(C)c3)nc3ccccc23)cc1 | inactive | inactive |
| O=C(O)c1ccc(-c2ccc3ncnc(N4CCOCC4)c3c2)o1 | inactive | inactive |
| CC(C)CC(=O)c1c(O)cc2c(c1O)C(CC(C)C)C1=C(O2)C(C)(C)C(=O)C(C)(C)C1=O (stereo unspecified) | inactive | inactive |
| CN(C)CCCNC(=O)c1ccc(-c2cnc3c(O)ccc(C(=O)O)c3c2)cc1 | inactive | inactive |
| CCOc1ccccc1-c1nnc2n1N=C(c1c(OC)cccc1OC)CS2 | inactive | inactive |

| SMILES | Potency [1] | Potency [2] |
| --- | --- | --- |
| COc1cc(F)c(S(=O)(=O)N2CCCN(S(=O)(=O)c3ccc(NC(C)=O)cc3)CC2)c(F)c1 | inactive | inactive |
| O=[S+]([O-])(c1ccc2c(c1)OCCO2)N1CCN([S+](=O)([O-])c2c(F)cc(Br)cc2F)CC1 | inactive | inactive |
| CN(C(=O)Nc1ccc2ccccc2c1)c1nnc(-c2ccncc2)s1 | inactive | inactive |
| N#Cc1cccc(-c2noc(-c3ccccc3F)n2)c1 | inactive | inactive |
| COC(=O)[C@@H]1C2CC3c4[nH]c5ccccc5c4CCN3CC2CC[C@@H]1O (stereo partly specified) | inactive | inactive |
| Cc1ccc(S(=O)(=O)Nc2ccncc2C(=O)Nc2nc(-c3ccccc3)cs2)cc1 | inactive | inactive |
| O=C1CCCC2=C1C(c1[nH]ncc1Cl)N=C(Nc1nc3cc(Br)ccc3o1)N2 (stereo unspecified) | inactive | inactive |
| Cc1ccc(S(=O)(=O)Nc2cnccc2C(=O)Nc2nc(-c3ccccc3)cs2)cc1 | inactive | inactive |
| Cc1cc(C)n2ncc(C(=O)Nc3ccc(Cl)c(Cl)c3)c2n1 | inactive | inactive |
| Cc1cc2c(s1)c1cnn(Cc3ccc(Cl)cc3)c(=O)c1n2C | inactive | inactive |
| CC(=O)NC(c1cc(Cl)c2cccnc2c1O)C1CC1 (stereo unspecified) | inactive | inactive |
| COc1cc(F)c(S(=O)(=O)N2CCN(S(=O)(=O)c3ccc(NC(C)=O)cc3)CC2)c(F)c1 | inactive | inactive |
| COc1cc(O)c(C(CC(=O)N2CCCC(C(F)(F)F)C2)c2ccc3c(c2)OCO3)c(OC)c1 (stereo unspecified) | inactive | inactive |
| Cc1nnc(-c2cnn(C)c2N)n1CCCc1ccccc1 | inactive | inactive |
| CC1=C(C(=O)Nc2ccc(Cl)cc2)C(c2ccccc2Br)N=C(Nc2nc3ccccc3o2)N1 (stereo unspecified) | inactive | inactive |
| CC(=O)O[C@@H]1C=C2[C@H](CC[C@@]3(C)[C@@]2(O)CC[C@H]2Cc4c([nH]c5ccccc45)[C@@]23C)O[C@@H]1C(C)(C)O | inactive | inactive |
| Cc1ccc(OCCn2c(CCN[S+](=O)([O-])C3CCCCC3)nc3ccccc32)cc1 | inactive | inactive |
| CCCn1c(-c2ccc(F)cc2)nc2c(NCCN(C)C)nc(C)nc21 | inactive | inactive |
| CC1=C(C(=O)Nc2ccon2)C2(CCCC2)N=C(Nc2nc3ccccc3o2)N1 | inactive | inactive |
